Inconclusive results are not listed. Active and inactive are the calls of the source.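 How the source made its calls, unless noted: active means viability at or under a set limit in both replicates, limit being median viability minus 3 SD (cut at about 48% in these data, passing the limit was not always enough); inconclusive means at or under the limit in just one replicate; inactive means at or above the limit in both replicates.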
Legend:
[1] = reducers of endogenous Her2 protein level, primary screen, SKBR3 breast tumor cells, AlphaScreen, ATP viability (AID 461;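 active means Her2 level under about 52% in both replicate screens, with viability over 70% of control, limit read from the data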;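 on Her2 level: lower value means less Her2 protein in the cells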;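 on viability: percent of carrier control wells set as 100% viability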); conditions: 18-24 h, measured here: SKBR3 viability, ATP luminescence, at 10 µM
[2] = target: Receptor tyrosine-protein kinase erbB-2 (Homo sapiens) (UniProt P04626); test: as above; conditions: 18-24 h, at 10 µM, stronger effect = lower value
Receptor tyrosine-protein kinase erbB-2 (Homo sapiens), sequence (P04626 whole entry, looked up): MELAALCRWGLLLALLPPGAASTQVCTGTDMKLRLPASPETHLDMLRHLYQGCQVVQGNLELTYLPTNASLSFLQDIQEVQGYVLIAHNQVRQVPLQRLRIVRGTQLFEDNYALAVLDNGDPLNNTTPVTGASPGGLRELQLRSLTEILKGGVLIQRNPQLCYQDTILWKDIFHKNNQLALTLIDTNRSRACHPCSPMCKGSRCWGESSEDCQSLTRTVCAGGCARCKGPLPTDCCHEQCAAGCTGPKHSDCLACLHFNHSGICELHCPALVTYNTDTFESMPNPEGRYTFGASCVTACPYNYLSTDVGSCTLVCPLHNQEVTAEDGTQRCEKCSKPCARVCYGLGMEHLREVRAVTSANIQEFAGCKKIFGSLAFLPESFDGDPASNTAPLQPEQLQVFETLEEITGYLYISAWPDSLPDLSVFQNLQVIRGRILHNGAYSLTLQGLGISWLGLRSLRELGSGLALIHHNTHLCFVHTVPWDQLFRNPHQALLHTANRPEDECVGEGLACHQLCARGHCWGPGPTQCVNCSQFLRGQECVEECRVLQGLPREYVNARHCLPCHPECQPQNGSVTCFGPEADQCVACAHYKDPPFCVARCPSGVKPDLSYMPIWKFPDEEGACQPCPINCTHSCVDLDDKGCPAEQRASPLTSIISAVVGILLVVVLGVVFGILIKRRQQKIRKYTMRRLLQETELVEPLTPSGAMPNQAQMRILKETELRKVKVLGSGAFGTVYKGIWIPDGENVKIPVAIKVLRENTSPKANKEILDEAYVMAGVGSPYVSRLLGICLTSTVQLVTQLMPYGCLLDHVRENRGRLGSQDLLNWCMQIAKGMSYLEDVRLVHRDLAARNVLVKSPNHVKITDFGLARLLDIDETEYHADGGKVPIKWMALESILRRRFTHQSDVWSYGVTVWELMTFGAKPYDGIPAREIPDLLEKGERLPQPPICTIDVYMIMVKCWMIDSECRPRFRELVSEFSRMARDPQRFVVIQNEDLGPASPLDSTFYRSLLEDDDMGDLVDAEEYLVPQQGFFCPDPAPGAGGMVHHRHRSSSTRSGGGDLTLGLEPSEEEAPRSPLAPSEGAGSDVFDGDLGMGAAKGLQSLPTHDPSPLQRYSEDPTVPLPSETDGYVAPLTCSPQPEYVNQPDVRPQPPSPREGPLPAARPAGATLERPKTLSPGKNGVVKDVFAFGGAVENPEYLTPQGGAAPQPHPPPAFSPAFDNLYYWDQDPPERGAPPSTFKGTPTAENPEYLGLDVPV

[3] = SK-BR-3 cell growth inhibitors, pilot screen, 24 h, human (AID 572;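 active means viability at or below 10% of carrier control in both of two separate runs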;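 further: compound exposure lasted between 18 and 24 h rather than exactly 24 h; 100% = carrier-treated control wells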); conditions: SK-BR-3 viability, CellTiter-Glo luminescence, at 10 µM, stronger effect = lower value
[4] = HUVEC growth inhibition – cell-based, human, primary screen (AID 575;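 active means viability at or below 30% in both replicate assays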;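 further: 100% = median of untreated cell wells with 0.1% DMSO on each plate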); conditions: HUVEC proliferation, CellTiter-Glo luminescence, 72 h; at 10 µM; stronger effect = lower value
[5] = growth inhibitors of H69AR lung tumor, primary screen, human, duplicate replicates (AID 580); conditions: H69AR lung tumor cells viability, ATP luminescence, 72 h; at 10 µM; stronger effect = lower value;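 further: 100% = mean luminescence of untreated wells and 0% = no signal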
[6] = reversal of MRP1-mediated doxorubicin resistance, pilot screen, H69AR cells, doxorubicin co-treatment (AID 601;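 active means viability loss from added drug above about 55%, and viability with drug at most 40%, in both replicates, limit read from the data, passing the limit was not always enough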); conditions: CellTiter-Glo, 72 h, at 10 µM; for differential viability (reversal): stronger effect = higher value
[7] = 384-well plate pilot, post-Golgi transport modulator project, inhibition of yeast transport mutant growth (AID 636; in the data active means inhibition above about 31%); conditions: absorbance 615 nm, about 18 h, stronger effect = higher value
[8] = growth suppression of yeast trafficking mutant, preliminary HTS, modulators of trafficking downstream of Golgi apparatus project, 1536-format plate, OD 615 nm (AID 637; in the data active means inhibition above about 30%); conditions: yeast transport mutant growth, absorbance 615 nm, 18 h; stronger effect = higher value
[9] = OD615 S. cerevisiae growth inhibition, permissive medium, pilot counter-assay, permissive growth control for S. cerevisiae lifespan shortening project (AID 705;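 active means growth inhibition above 25% in both replicates, a cutoff set 3 SD above the mean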); conditions: OD615, 24 h, at 10 µM, stronger effect = higher value
[10] = Restrictive medium S. cerevisiae growth inhibition, OD615, pilot screen of yeast lifespan reduction project, restrictive growth control (AID 706;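 active means growth inhibition above a set limit, 3 SD over mean compound inhibition, in both replicates, cut at about 43% in these data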;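 further: modified DeaD lifespan yeast strain shifted to restrictive glucose medium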); conditions: OD615, 48 h, at 10 µM, stronger effect = higher value
[11] = viability gain of MRP-1-high H69AR cells under doxorubicin, pilot screen, MRP-1 activator project, CellTiter-Glo, duplicate (AID 807;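 active means viability increase at or above a cutoff of the median across tested compounds plus 3 SD, cut at about 8.5% in these data, passing the limit was not always enough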;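 further: compound pretreatment 18-22 h then 72 h combined with doxorubicin; 0% = doxorubicin alone and 100% = vehicle without doxorubicin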); conditions: H69AR viability with doxorubicin, CellTiter-Glo luminescence; at 10 µM; stronger effect = higher value
[12] = growth suppression of beta-catenin knockout HCT116, pilot screen, human colon tumor cells (AID 823;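 active means cell viability at or below a set limit in both duplicate runs, the limit being the all-compound median minus 4 SD, cut at about 23% in these data, passing the limit was not always enough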;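 further: 0% = wells killed by 20 µM Hyamine and 100% = untreated DMSO cell wells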); conditions: CellTiter-Glo, 60 h, at 10 µM, stronger effect = lower value
[13] = growth suppression of PTEN-deleted HCT116, pilot screen, cell-based, HCT116 clonal line, CellTiter-Glo (AID 824;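 active means viability at or below 27.92% in each of two runs, the all-compound median minus 4 SD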;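 further: 0% = 20 µM Hyamine control and 100% = vehicle cell control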); conditions: 60 h, at 10 µM, stronger effect = lower value
[14] = inhibitors of the yeast RAM network, pilot screen, dse1pr::URA3 reporter, 5-FOA selection (AID 869;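 active means inhibition over a set limit, the all-compound mean plus 3 SD, in both replicate runs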;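 further: 0% = DMSO wells with no growth and 100% = 10 µM 1-NA-PP1 with full growth; RAM network block rescues cells from 5-FOA so hits raise OD615 growth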); conditions: S. cerevisiae dse1pr::URA3 5-FOA growth, OD615, 2 d; at 10 µM; stronger effect = higher value; strain carries analog-sensitive mutant Cbk1 kinase
[15] = RAM signaling pathway blockade in yeast – S. cerevisiae, Pdr1DBD-CYC8 efflux-inhibited sensitized strain, primary screen (AID 1298;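 active means RAM network inhibition above 8.4% in each of two replicates, 3 SD over the compound average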;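 further: 0% = DMSO untreated cells without growth and 100% = 10 µM 1-NA-PP1 full growth; higher means more yeast growth rescued from 5-FOA killing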); conditions: S. cerevisiae cbk1-as DSE1-URA3 strain, 5-FOA growth OD615, 2 d; at 50 µM; stronger effect = higher value
[16] = H69AR cells + 2 uM doxorubicin, measured here: viability with 2 uM doxorubicin, stronger effect = lower value
[17] = H69AR cells, compound alone cytotoxicity

CCOC(=O)C1CCN(C(=O)CN(c2ccc(Cl)c(C(F)(F)F)c2)S(C)(=O)=O)CC1
inactive: Her2 level [2] 100% | viability [3] 112% | viability [4] 107% | viability [5] 92.1% | differential viability (reversal) ([6]; H69AR cells + 2 uM doxorubicin) -9.81% | inhibition [7] -0.65% | inhibition [8] -2.5% | growth inhibition [9] -11.9% | growth inhibition [10] -8.95% | viability increase [11] -3.24% | viability [12] 88.1% | viability [13] 84.7% | inhibition [14] -0.1% | RAM network inhibition [15] 0.63%
92.1%: viability [6, 17]
112%: viability [1]
102%: viability [6, 16]

CC(Oc1ccc2oc(-c3ccccc3)c(C(=O)O)c2c1)C(=O)O (stereo not given)
95.5%: viability [1]
inactive: Her2 level [2] 77.5% | viability [3] 95.5% | viability [4] 103% | viability [5] 103% | differential viability (reversal) ([6]; H69AR cells + 2 uM doxorubicin) 6.43% | inhibition [7] -4.86% | inhibition [8] -6% | growth inhibition [9] -7.27% | growth inhibition [10] 2.06% | viability increase [11] -1.56% | viability [12] 99.3% | viability [13] 102% | inhibition [14] 1.73% | RAM network inhibition [15] 4.67%
96.3%: viability [6, 16]
103%: viability [6, 17]

Cc1cccc(NC(=O)CS(=O)(=O)c2cn(C)c3ccccc23)c1
92%: viability [6, 16]
inactive: Her2 level [2] 95.5% | viability [3] 98% | viability [4] 105% | viability [5] 90.6% | differential viability (reversal) ([6]; H69AR cells + 2 uM doxorubicin) -1.36% | inhibition [7] -3.47% | inhibition [8] -0.98% | growth inhibition [9] 1.62% | growth inhibition [10] -12% | viability increase [11] -3.05% | viability [12] 97.1% | viability [13] 92.6% | inhibition [14] 1.98% | RAM network inhibition [15] 4.28%
98%: viability [1]
90.6%: viability [6, 17]

Oc1ccc(Cl)cc1-c1cc(-c2ccccc2)n[nH]1
inactive: Her2 level [2] 61% | viability [3] 55.5% | differential viability (reversal) ([6]; H69AR cells + 2 uM doxorubicin) -7.55% | inhibition [7] -0.53% | growth inhibition [9] -1.5% | growth inhibition [10] -6.9% | viability increase [11] -7.82% | inhibition [14] 1.59% | RAM network inhibition [15] 8.32%
6.37%: viability [6, 17]
55.5%: viability [1]
active: viability [4] 7.56% | viability [5] 6.37% | inhibition [8] 100% | viability [12] 16% | viability [13] 23.1%
13.9%: viability [6, 16]

Cn1nnnc1SCC(=O)N1CCN(c2ccccc2)CC1
78.8%: viability [6, 16]
inactive: Her2 level [2] 122% | viability [3] 94.5% | viability [4] 97.4% | viability [5] 87.7% | differential viability (reversal) ([6]; H69AR cells + 2 uM doxorubicin) 8.86% | inhibition [7] 1.92% | inhibition [8] -6.33% | growth inhibition [9] -0.355% | growth inhibition [10] -1.68% | viability increase [11] -0.97% | viability [12] 93.1% | viability [13] 99.6% | inhibition [14] 0.735% | RAM network inhibition [15] 1.14%
87.7%: viability [6, 17]
94.5%: viability [1]

Cc1ccc(C(C)C)c(OCCCN2CC(C)OC(C)C2)c1 (stereo not given)
inactive: Her2 level [2] 85% | viability [3] 98.5% | viability [4] 101% | viability [5] 89.4% | differential viability (reversal) ([6]; H69AR cells + 2 uM doxorubicin) -9.6% | inhibition [8] 27.7% | growth inhibition [9] -7.86% | growth inhibition [10] -13.4% | viability increase [11] -2.59% | viability [12] 78.5% | viability [13] 89.3% | inhibition [14] 0.705% | RAM network inhibition [15] 1.47%
99%: viability [6, 16]
active: inhibition [7] 75.4%
98.5%: viability [1]
89.4%: viability [6, 17]

COc1ccc(S(=O)(=O)N2CCC(C(=O)Nc3c(F)cccc3F)CC2)cc1
88.5%: viability [1]
96.8%: viability [6, 16]
97.6%: viability [6, 17]
inactive: Her2 level [2] 111% | viability [3] 88.5% | viability [4] 96.5% | viability [5] 97.6% | differential viability (reversal) ([6]; H69AR cells + 2 uM doxorubicin) 0.885% | inhibition [7] 0.93% | inhibition [8] -4.17% | growth inhibition [9] -11.9% | growth inhibition [10] -14.8% | viability increase [11] -2.23% | viability [12] 99.6% | viability [13] 101% | inhibition [14] 3.77% | RAM network inhibition [15] 3.07%

COc1cccc(-c2cc(C(=O)N3CCCCCC3)no2)c1
85.9%: viability [6, 17]
inactive: Her2 level [2] 94% | viability [3] 98.5% | viability [4] 77.4% | viability [5] 85.9% | differential viability (reversal) ([6]; H69AR cells + 2 uM doxorubicin) 8.21% | inhibition [7] -5.2% | inhibition [8] 2.83% | growth inhibition [9] -12.5% | growth inhibition [10] -18.2% | viability increase [11] -0.05% | viability [12] 96.6% | viability [13] 90.9% | inhibition [14] 0.305% | RAM network inhibition [15] 0.68%
98.5%: viability [1]
77.7%: viability [6, 16]

Cc1nnc(SCC(=O)Nc2ccc3c4c(cccc24)CC3)n1C
86.8%: viability [6, 16]
102%: viability [1]
inactive: Her2 level [2] 79% | viability [3] 102% | viability [4] 93.2% | viability [5] 86.9% | differential viability (reversal) ([6]; H69AR cells + 2 uM doxorubicin) 0.115% | inhibition [7] -6.08% | inhibition [8] -3.83% | growth inhibition [9] -0.36% | growth inhibition [10] -5.08% | viability increase [11] -4.3% | viability [12] 92.9% | viability [13] 89.8% | inhibition [14] 3.25% | RAM network inhibition [15] 3.77%
86.9%: viability [6, 17]

Cc1ccc(N(C)C(=O)N2CCN(c3ccccn3)CC2)cc1
inactive: Her2 level [2] 112% | viability [3] 94.5% | viability [4] 109% | viability [5] 98.2% | differential viability (reversal) ([6]; H69AR cells + 2 uM doxorubicin) 7.52% | inhibition [7] 2.27% | inhibition [8] -0.5% | growth inhibition [9] 0.955% | growth inhibition [10] 5.44% | viability increase [11] -1.03% | viability [12] 97.6% | viability [13] 97.1% | inhibition [14] 1.14% | RAM network inhibition [15] -0.55%
90.7%: viability [6, 16]
94.5%: viability [1]
98.2%: viability [6, 17]

Source: PubChem BioAssay
